KCNH2 WT inh: KCNH2 (human, wildtype) channel inhibition; Q12809; U2OS, BacMam KCNH2, thallium flux FluxOr; active compounds read low; activity change, % at 1.84 µM; hit rate 0.37% among 340,000; AID 720551;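 active = maximum activity change below -70%; inconclusive = maximum activity change between -70% and -50%; inactive = maximum activity change above -50%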
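U2OS cells transduced with wild-type KCNH2 virus are loaded with FluxOr dye for 45 min, and thallium flux is measured in kinetic reads before and after stimulation buffer. Rate constants are normalized to DMSO controls.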
VDR inhibitor: blocks the human vitamin D receptor; hit rate 0.93% among 400,000; Potency, µM, hits mostly inhibitors; VDR-SRC2-3 peptide fluorescence polarization, 2 h; AID 504847
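After 23 nl compound addition and a short centrifugation, plates sat for 2 hours at ambient temperature; polarization of fluorescence then indicated loss of VDR binding to peptide SRC2-3.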
PLK1 PBD block: blocks phosphopeptide binding to human PLK1 polo-box domain; Plk1 PBD binding of FITC phosphopeptide, fluorescence polarization; Potency, µM, hits mostly inhibitors; AID 720504; hit rate 2.8% among 360,000; note: series mostly up to about 57 µM; nearly all actives have a fitted effect of over 65% in size
KCNH2 3.1 inh: inhibitors of human KCNH2 3.1 potassium channel isoform; U2OS KCNH2 3.1, thallium flux FluxOr; active compounds read low; activity change, % (tested at about 1.8 µM); hit rate 0.95% among 340,000;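 active = maximum activity change below -70%; inconclusive = maximum activity change from -70% to -50%; inactive = maximum activity change above -50%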;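 note: thallium influx rate constant from kinetic fluorescence after stimulation buffer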
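Kinetic fluorescence (2 min after stimulation buffer) measures Tl+ influx through KCNH2 3.1 expressed by viral transduction in U2OS cells; the rate constant is normalized against DMSO controls serving as positive and negative references.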
MBNL1-CUG inh: MBNL1-poly(CUG) RNA binding inhibition | Q9NR56 | TR-FRET MBNL1-His/biotin-(CUG)12 binding, 665/545 ratio | Potency, µM (series often up to 57.5 µM), actives largely listed as inhibitors | hit rate 0.036% among 280,000 | AID 2675; active = well fitted inhibition curve with a large enough effect in the signal ratio, with a control signal flat, not every such curve was filed as active; inconclusive = small, poorly fitted or top-dose-only effect, or effect the other way, or a change in a side signal; inactive = no such curve, though single readings can be large or run the other way; the % refers to the signal ratio
Target sequence (Q9NR56 whole entry, looked up): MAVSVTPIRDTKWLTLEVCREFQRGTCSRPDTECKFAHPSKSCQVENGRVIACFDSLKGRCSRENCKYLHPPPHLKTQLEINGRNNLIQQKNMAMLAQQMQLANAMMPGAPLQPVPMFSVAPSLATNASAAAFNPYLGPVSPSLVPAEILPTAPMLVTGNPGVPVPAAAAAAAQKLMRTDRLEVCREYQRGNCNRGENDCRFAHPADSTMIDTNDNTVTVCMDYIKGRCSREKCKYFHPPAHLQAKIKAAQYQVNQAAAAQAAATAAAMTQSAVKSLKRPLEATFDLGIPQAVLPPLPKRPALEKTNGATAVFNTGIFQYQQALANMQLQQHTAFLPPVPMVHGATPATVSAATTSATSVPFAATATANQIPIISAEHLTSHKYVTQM
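MBNL1-His + Biotin-(CUG)12, cpd titration 92 nM–58 uM; Tb anti-His Ab 0.055 ng/ul, SA-XL665 5 nM (final); 60 min RT; ratiometric 665/545 nm, Ex 340 nm; normalized to buffer and full-complex controls.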
CBFb RUNX1 block: CBF-beta/RUNX1 interaction disruption; Q01196+Q13951; AlphaScreen CBFb-His/RUNX1-biotin binding, biochemical; Potency, µM (titrated, usually from 59.8 µM), usual class: inhibitors; 230,000 tested, under 10 active
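CBFb-His/RUNX1-biotin, 30 nM each, preincubated 20 min RT; compound 15 min RT; Ni + streptavidin beads 50 ng each, 90 min RT; AlphaScreen read.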
TbPYK confirm: Trypanosoma brucei pyruvate kinase inhibition, cherry-pick confirmation | shares compounds with PLK1 PBD block | recombinant TbPYK, Kinase-Glo ATP luminescence | Potency, µM (top dose mostly 76.9 µM), most hits filed as inhibitors | hit rate 67% among 890 | AID 720569; note: nearly all actives have a fitted effect of over 70% in size
TbPYK orthogonal: orthogonal confirmation of Trypanosoma brucei pyruvate kinase inhibitors | Potency, µM (doses to about 76.9 µM), actives largely listed as inhibitors | shares compounds with PLK1 PBD block | hit rate 62% among 890 | AID 720584 | recombinant TbPYK, ADP-Glo luminescence, 60 min; note: nearly all actives have a fitted effect of over 75% in size
Of the large screens only hits and unclear results are named; the others gave an inactive call (follow-up assays come after a bar, where shown). Compounds with a hit are over-represented: about 3.8% of the library has one in this group of screens. Unless noted, calls come from the whole dose curve; as a rule, active = well fitted curve in the direction sought with a large enough effect; inconclusive = small, poorly fitted or top-dose-only effect, or another doubt; inactive = no such curve, though single readings can be large; an effect the other way counts as inactive or inconclusive.

CCN(CC)c1ccc(NC(=O)Cn2cc3c(n2)CCC(C)C3)c(C)c1 (stereo unspecified)	none | TbPYK confirm 22µM | TbPYK orthogonal inconclusive
CC1=C(C(N)=O)C(c2ccccc2[N+](=O)[O-])n2ncnc2N1 (stereo unspecified)	VDR inhibitor 25µM, PLK1 PBD block 8.4µM (no result: CBFb RUNX1 block) | TbPYK confirm 25µM | TbPYK orthogonal inconclusive
N#CC1=C2SCN(c3ccccc3)CN2C(=O)CC1c1cccs1 (stereo unspecified)	VDR inhibitor inconclusive, PLK1 PBD block 27µM, CBFb RUNX1 block inconclusive | TbPYK confirm 2.8µM | TbPYK orthogonal 2.5µM
Cc1ccc(NC(=O)c2cc(N3C(=O)C=CC3=O)ccc2N2CCOCC2)cc1	VDR inhibitor 28µM, PLK1 PBD block 3µM | TbPYK confirm 10µM | TbPYK orthogonal 11µM
CCOc1ccccc1CN1CCc2nc(Nc3ccc4c(c3)OCCO4)ncc2C1	none (no result: KCNH2 WT inh, PLK1 PBD block, KCNH2 3.1 inh, MBNL1-CUG inh, CBFb RUNX1 block)
Oc1[nH]c(=S)sc1C=C1N=c2ccccc2=N1	MBNL1-CUG inh inconclusive | TbPYK confirm 22µM | TbPYK orthogonal inconclusive
Cc1cccc(NC(=S)NCC(c2cccnc2)N2CCOCC2)c1C (stereo unspecified)	none
CCCC(=O)N(c1ccc2oc3c(c2c1)CCCC3)S(=O)(=O)c1ccc(CC)cc1	none (no result: KCNH2 WT inh, PLK1 PBD block, KCNH2 3.1 inh, MBNL1-CUG inh, CBFb RUNX1 block)
O=C(Nc1cnn(Cc2ccc(Cl)cc2)c1)c1cccs1	VDR inhibitor inconclusive, PLK1 PBD block 6.7µM | TbPYK confirm inactive | TbPYK orthogonal inactive
CC1(C)CC(=O)C(=Cc2cn(-c3ccccc3)nc2-c2ccccc2)C(=O)C1	VDR inhibitor inconclusive, PLK1 PBD block 1.2µM (no result: MBNL1-CUG inh, CBFb RUNX1 block) | TbPYK confirm 10µM | TbPYK orthogonal inconclusive
Cc1ccc(C2=NC(=O)/C(=C/c3cc(O)c(O)c(Br)c3)S2)cc1	VDR inhibitor inconclusive, PLK1 PBD block inconclusive (no result: CBFb RUNX1 block) | TbPYK confirm 32µM | TbPYK orthogonal inconclusive
O=C1c2cccc(O)c2C(=O)c2c(O)cccc21	VDR inhibitor inconclusive, MBNL1-CUG inh inconclusive (no result: KCNH2 WT inh, PLK1 PBD block, KCNH2 3.1 inh)
COc1ccc2c(C)c(CC(=O)NCCc3ccccc3)c(=O)oc2c1OC	none (no result: KCNH2 WT inh, PLK1 PBD block, KCNH2 3.1 inh, MBNL1-CUG inh, CBFb RUNX1 block)
Cc1nc(NCc2ccccc2)c2nc(-c3ccccc3)n(CC(C)(C)CN(C)C)c2n1	none (no result: KCNH2 WT inh, VDR inhibitor, PLK1 PBD block, KCNH2 3.1 inh, MBNL1-CUG inh)
N#CC1=C2SCN(c3ccccc3)CN2C(=O)CC1c1ccccc1Cl (stereo unspecified)	VDR inhibitor 28µM, PLK1 PBD block 27µM | TbPYK confirm 7.9µM | TbPYK orthogonal 5.6µM
COc1ccccc1/C=C/C(=O)c1ccc(Cl)cc1	VDR inhibitor inconclusive
CCn1nnc2cc(C(=O)Nc3cccc(Cl)c3C)ccc21	none (no result: KCNH2 WT inh, PLK1 PBD block, KCNH2 3.1 inh, MBNL1-CUG inh, CBFb RUNX1 block)
CCN(CC)c1ccc(-c2nc(-c3ccccc3C)no2)cc1[N+](=O)[O-]	none (no result: KCNH2 WT inh, PLK1 PBD block, KCNH2 3.1 inh, MBNL1-CUG inh, CBFb RUNX1 block)
COC(=O)c1ccc2nc(-c3ccco3)c(Cc3ccc(OC)cc3C)n2c1	PLK1 PBD block 27µM (no result: KCNH2 WT inh, VDR inhibitor, KCNH2 3.1 inh, MBNL1-CUG inh, CBFb RUNX1 block) | TbPYK confirm 7.1µM | TbPYK orthogonal 7.9µM
Cc1cc(C)cc(NC(=O)CSc2nc(-c3ccccc3)c3cc(F)ccc3n2)c1	none (no result: KCNH2 WT inh, PLK1 PBD block, KCNH2 3.1 inh, MBNL1-CUG inh, CBFb RUNX1 block)
COc1ccc(CCN2C(=O)C=CC2=O)cc1OC	VDR inhibitor inconclusive, PLK1 PBD block 6.7µM (no result: MBNL1-CUG inh, CBFb RUNX1 block) | TbPYK confirm 4.5µM | TbPYK orthogonal 5.6µM
N#CC1=C2SCN(c3ccccc3)CN2C(=O)CC1c1c(Cl)cccc1Cl (stereo unspecified)	VDR inhibitor 22µM, PLK1 PBD block 13µM | TbPYK confirm 3.2µM | TbPYK orthogonal 2.5µM
CSc1ncc(Cl)c(C(=O)Nc2ccc(C)c(C)c2)n1	none (no result: CBFb RUNX1 block)
Cc1ccc(C2CC(=O)N3CN(c4ccc(Br)cc4)CSC3=C2C#N)o1 (stereo unspecified)	VDR inhibitor 45µM | TbPYK confirm 32µM | TbPYK orthogonal 16µM
CCCN(Cc1cccs1)C(=O)Nc1ccc(F)c(Cl)c1	none (no result: KCNH2 WT inh, PLK1 PBD block, KCNH2 3.1 inh, MBNL1-CUG inh, CBFb RUNX1 block)
COc1cccc([C@@H]2Oc3ccc(Br)cc3C[C@H]2OC(=O)NS(=O)(=O)c2ccc(C)cc2)c1	none (no result: KCNH2 WT inh, PLK1 PBD block, KCNH2 3.1 inh, MBNL1-CUG inh)
O=C(O)c1ccccc1-c1ccc(C=c2sc3nc4cc(Br)cnc4n3c2=O)o1	PLK1 PBD block inconclusive (no result: KCNH2 WT inh, VDR inhibitor, KCNH2 3.1 inh, MBNL1-CUG inh, CBFb RUNX1 block) | TbPYK confirm 14µM | TbPYK orthogonal 16µM
COc1cc2c(cc1OC)C1O[C@](CCCCN3C(=O)c4ccccc4C3=O)(C2)OC2=C1C(=O)c1ccccc1C2=O	none (no result: KCNH2 WT inh, VDR inhibitor, PLK1 PBD block, KCNH2 3.1 inh, CBFb RUNX1 block)
CN1CCN(c2ccc(Cl)cc2NC(=O)c2cccc(S(=O)(=O)N(C)C)c2)CC1	none
CCCOc1ccc(C2c3c(-c4ccccc4O)n[nH]c3C(=O)N2CCCOCC)cc1OCC (stereo unspecified)	none (no result: KCNH2 WT inh, PLK1 PBD block, KCNH2 3.1 inh, MBNL1-CUG inh, CBFb RUNX1 block)
Cc1nnc(SCC(=O)N(CC(C)C)C2CCS(=O)(=O)C2)n1N (stereo unspecified)	none (no result: MBNL1-CUG inh, CBFb RUNX1 block)
COc1cc(/C=C2\SC(c3ccc(C)cc3)=NC2=O)cc(OC)c1O	VDR inhibitor inconclusive, MBNL1-CUG inh inconclusive | TbPYK confirm 35µM | TbPYK orthogonal inconclusive
Cc1ccc(NC(=O)c2cc(NC(=O)c3ccco3)ccc2N2CCOCC2)cc1	none
COC(=O)c1ccc2nc(-c3ccco3)c(Cc3ccc(C)cc3)n2c1	none (no result: KCNH2 WT inh, VDR inhibitor, KCNH2 3.1 inh, MBNL1-CUG inh, CBFb RUNX1 block) | TbPYK confirm 20µM | TbPYK orthogonal 25µM
CC(=O)c1cccc(NC(=O)CC(c2ccc(C)cc2)N2Cc3ccccc3C2=O)c1 (stereo unspecified)	none (no result: KCNH2 WT inh, PLK1 PBD block, KCNH2 3.1 inh, MBNL1-CUG inh, CBFb RUNX1 block)
